Assay outcomes deposited in PubChem BioAssay by The Scripps Research Institute Molecular Screening Center.
The list is not random: actives were taken first. Their share in the collection is about 4.8%.
DAX1 inh-1 – inhibits human nuclear receptor DAX1 | P51843 | HEK293 Gal4-DAX1 luciferase reporter, luminescence | AID 504766 | 0.99% of 340,000 active | inhibition, % at 6.75 µM;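 active = inhibition above the mean over all tested compounds plus 3 SD, cut at about 4.2% in these data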;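 also: 0% = DAX1-transfected cells with DMSO and 100% = empty-vector control cells with DMSO; inhibition shows as a rise in luminescence from relieved DAX1 repression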
Target sequence (P51843 207-470 limits assumed): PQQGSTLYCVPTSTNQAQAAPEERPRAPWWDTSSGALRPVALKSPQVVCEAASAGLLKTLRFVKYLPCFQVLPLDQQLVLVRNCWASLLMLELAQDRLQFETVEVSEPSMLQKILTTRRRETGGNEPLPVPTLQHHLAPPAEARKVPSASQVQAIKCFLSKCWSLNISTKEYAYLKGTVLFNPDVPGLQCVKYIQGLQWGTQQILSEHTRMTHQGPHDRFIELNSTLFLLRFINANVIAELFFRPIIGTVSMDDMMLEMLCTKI
hgDAF12 agonist – agonists of H. glycines DAF-12 nuclear receptor | 1.8% of 370,000 active | HEK293 GAL4-hgDAF12 UAS-luciferase reporter, agonist luminescence; normalized to butyrate control | activation, % at 6.8 µM;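 active = activation above a cutoff set at the mean of all screened compounds plus 3 SD, cut at about 10% in these data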;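 also: 0% = DMSO wells and 100% = sodium butyrate wells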
DAX1 inh-2 – blocks DAX1 repression of SF-1 activated StAR promoter | AID 652010 | 1.1% of 370,000 active | HEK293T StAR-luciferase reporter, SF-1/DAX-1 repression relief | inhibition, % at 6.8 µM;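 active = inhibition above the mean over all tested compounds plus 3 SD, cut at about 3.6% in these data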;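 also: 0% = DAX-1 cells with DMSO and 100% = cells lacking DAX-1 with DMSO; higher inhibition means more luminescence from relief of DAX-1 repression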
ssDAF-12 act – activates DAF-12 receptor from parasite S. stercoralis. HEK293 ssDAF-12/GRIP1 lit1-tk-luc reporter, luminescence; % of 3 µM dafachronic acid response. activation, % at 6.8 µM. 1% of 370,000 active. AID 652126;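 active = activation above the mean over all tested compounds plus 3 SD, cut at about 0.9% in these data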;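 also: 0% = DMSO-only wells and 100% = 3 µM delta7-dafachronic acid wells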
hcDAF12 agonist – activators of H. contortus DAF-12 nuclear receptor; HEK293 hcDAF-12 lit1-tk-luc reporter, luminescence; 0% DMSO, 100% Δ7-dafachronic acid; activation, % at 6.8 µM; 1.4% of 370,000 active;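 active = activation above the mean of all tested compounds plus 3 SD, cut at about 5.5% in these data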;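 also: 100% = response to 3 µM Δ7-dafachronic acid high control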
SMARCA2 activ – SMARCA2 function activation, primary screen | MG213 cells, MMTV-luciferase reporter, dexamethasone, overnight | activation, % at 9.1 µM | 1% of 370,000 active; in the data active = activation above about 7.8%;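 also: 0% = vehicle wells and 100% = reference activator wells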
SMARCA2 conf – confirmation of SMARCA2 (BRM) function activators. shares compounds with SMARCA2 activ. MG213 cells, MMTV-luciferase with dexamethasone, luminescence, overnight; MG213 cells expressing E1A, Rb sequestered; DMSO wells 0%, reference activator 100%. activation, % at 9.1 µM. 30% of 3,500 active. AID 652260;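 active = activation above its plate's cutoff, the mean activation of tested wells plus 3 SD, cut at about 7.9% in these data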
GAL4-VP16 Luc – activates GAL4-VP16 luciferase, flagging SMARCA2 activator hits. HEK293 GAL4-VP16 pG5luc reporter, luciferase luminescence; scaled: DMSO wells 0%, SAHA wells 100%. shares compounds with SMARCA2 activ. activation, % at 9.1 µM. 41% of 3,500 active;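 active = activation above the solvent-only control well mean plus 3 SD, averaged across control plates, cut at about 5.2% in these data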
Active calls of the source: *; nt = not tested or not shown.

SMILES	DAX1 inh-1	hgDAF12 agonist	DAX1 inh-2	ssDAF-12 act	hcDAF12 agonist	SMARCA2 activ	SMARCA2 conf	GAL4-VP16 Luc
COc1ccc(CCNC(=O)c2coc(=O)c(Br)c2)cc1	nt	1	0	0	2	29*	12*	11*
Cc1ccc(-c2noc(CN3CCCCC3)n2)cc1	2	6	1	0	2	8.3*	4	9.1*
O=C(/C=C/c1ccco1)Nc1ccc(CN2CCOCC2)cc1	1	5	1	-1	-1	9.4*	9.2*	11*
CC(C)c1ccc(/C=N/NC(=O)CC(=O)NC2CCCCC2)cc1	0	3	0	-1	-1	8.4*	0	1
COC(=O)c1sc2nc(-c3ccco3)ccc2c1N	3	11*	3	0	3	8.0*	14*	6.5*
CC1=C(C(=O)OCc2ccccc2)C(c2ccccc2Br)NC(=O)N1 (configuration not stated)	-2	-3	-1	-1	-4	-3	nt	nt
CCC(C(=O)Nc1ccccn1)c1ccccc1 (configuration not stated)	3	-3	-1	-1	0	0	nt	nt
COc1ccc(C2=Nn3c(nnc3-c3ccccc3Cl)SC2)cc1OC1CCOC1 (configuration not stated)	1	-2	0	-1	-2	11*	18*	5
O=C(Nc1ccc2oc(=O)ccc2c1)c1ccco1	1	2	-1	-1	-1	8.3*	2	3
Cn1cc([N+](=O)[O-])c(C(=O)Nc2ccc(-c3nc4ccccc4[nH]3)cc2)n1	-1	6	1	0	2	9.8*	11*	7.6*
C[C@H](NS(=O)(=O)c1ccc2c(c1)OCCCO2)C(=O)N1CCN(Cc2ccccc2)CC1	-1	-2	1	0	0	-4	nt	nt
CC(=O)Nc1cccc(-c2cc(NC=O)c3ncc(-c4cccc(C(C)=O)c4)n3c2)c1	nt	1	-3	-2	-1	11*	3	6.5*
CSc1nc2c(=O)[nH]cnc2s1	nt	2	0	-1	1	-2	nt	nt
O=C(Nc1ccc2c(c1)oc1ccccc12)c1ccc2c(c1)OCO2	0	3	1	-1	0	8.9*	7	-1
O=C(CN1C(=O)N/C(=C\c2ccccc2OCc2ccc(C(=O)O)cc2)C1=O)Nc1ccc(F)cc1	-1	2	1	0	2	-6	nt	nt
COc1ccc(CCNC(=O)C(=O)N/N=C/c2cccs2)cc1OC	0	3	-1	-2	-1	14*	-1	-1
CC(=O)OCCCN1CCC2(CCCCC2)C1=O	nt	-1	-1	-1	-3	-3	nt	nt
CCN(C(=O)CN1CCCc2cc(C)ccc21)c1c(N)n(Cc2ccccc2)c(=O)[nH]c1=O	0	2	3	0	0	-1	nt	nt
C[C@H]1CN(S(=O)(=O)C(C)(C)C)[C@H](CCO)/C1=C\CCO	nt	2	0	-1	2	-5	nt	nt
O=C(CNCc1ccccc1Cl)Nc1ccc2c(c1)OCCO2	2	12*	3	-1	0	13*	13*	6.9*
Cc1cc(C)c(S(=O)(=O)N2C[C@H]3CON(C)[C@H]3C[C@H]2c2ccc(-n3ccnc3)cc2)c(C)c1	nt	-3	0	-1	-2	-1	nt	nt
O=C(COC(=O)CNS(=O)(=O)c1cccc(Br)c1)NC(=O)Nc1ccc2c(c1)OCCO2	-1	2	1	0	0	11*	8	1
CCOC(=O)N1CCN(C(=O)C[C@H]2C[C@@]3(C(=O)OC)C(=C[C@H](C(C)C)O[C@@H]3C3CC3)N(CCc3ccc(OC)c(OC)c3)C2=O)CC1	nt	-1	0	-1	-3	0	nt	nt
